# Screening data deposited in PubChem by several laboratories.
# Rows were chosen to be rich in hits. Some 3.4% of all compounds tested hit in one or more screens of this group.
# GAA850 FXN act: FXN promoter activators, primary screen, cell-based, luciferase luminescence, HEK293 lucGAA850; HEK293 lucGAA850 FXN promoter luciferase reporter, 24 h; percent of 10 µM SAHA response; activation, % at 6 µM; 0.56% of 360,000 active; AID 540364, 2011;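 active = activation above the average of all compounds screened plus 3 SD, cutoff fixed separately per campaign, cut at about 7.5% in these data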;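 also: 0% = DMSO wells and 100% = 10 µM SAHA wells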
# SMARCA2 activ: SMARCA2 (BRM) function activators, primary screen, cell-based, luminescence, high throughput. MG213 cells, MMTV-luciferase reporter, dexamethasone, overnight. activation, % at 9.1 µM. 1% of 370,000 active. AID 652017, 2013; in the data active = activation above about 7.8%;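 also: 0% = vehicle wells and 100% = reference activator wells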
# AI-2 QS modul: Vibrio harveyi AI-2 quorum sensing modulators, primary screen, JMH597 strain, luminescence/OD600 ratio | Vibrio harveyi JMH597 AI-2 luminescence/OD600 ratio, 9 h; active compounds read low; strain lacks LuxN and CqsS sensors; 0 = neutral-control median | activity change, % at 7.5 µM | 0.4% of 300,000 active; in the data active = activity change below about -75%, passing the limit was not always enough;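 also: luminescence divided by OD600 gain over 9 h not by final OD600 alone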
# HSF1 inhib: HSF1 inhibitors in luciferase reporter cells, primary screen, cell-based, NIH3T3, luminescence; NIH3T3-HGL HSE-luciferase, MG132-induced, luminescence 8 h; active compounds read low; activity change, negative = inhibition, % at 7.5 µM (by protocol); 0.77% of 300,000 active; AID 2098, 2009;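 active = more than half of replicate wells show activity change below -50%, luminescence cut by over half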;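 also: luciferase reports HSF-1 transcriptional activity via heat shock element; 0% = median of DMSO wells and -100% = zero luminescence signal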
# PG9 binder: binders of HIV-1 gp120 antibody PG9, primary screen, biochemical, TR-FRET; TR-FRET gp120-PG9 antibody binding; AID 624416, 2012; inhibition, % at 6.7 µM; 0.43% of 360,000 active; in the data active = inhibition above about 8.5%
# HSP90 refold inh: HSP90 inhibitors, primary screen, cell lysate, luminescence; Heat shock protein HSP 90 (rabbit reticulocyte lysate; luciferase refolding); Rabbit reticulocyte lysate, luciferase refolding luminescence, 3 h; inhibition, % at 5.6 µM; 0.91% of 290,000 active;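 active = inhibition above the screen-wide mean plus 3 SD, computed separately per campaign, cut at about 16% in these data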;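 also: 0% = DMSO wells and 100% = 60 µM geldanamycin wells; inhibitors lower the luminescence because luciferase stays unfolded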
# HSP90 inh confirm: HSP90 inhibitors, confirmation, cell lysate, luminescence; rabbit reticulocyte lysate, luciferase refolding luminescence, 3 h; inhibition, % at 5.9 µM; shares compounds with HSP90 refold inh; AID 1846, 2009; 64% of 2,300 active; in the data active = inhibition above about 18%;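 also: 0% = vehicle wells and 100% = reference inhibitor wells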
# luciferase ctr: firefly luciferase inhibitors, HSP90 counter-screen, confirmation, artefact control for HSP90 inhibitor project, biochemical, luminescence, triplicate; shares compounds with HSP90 refold inh; purified native firefly luciferase; inhibition, % at 5.9 µM; 48% of 2,300 active;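 active = inhibition above the mean inhibition of all tested sample wells plus 3 SD, cut at about 10% in these data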;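 also: 0% = DMSO with luciferase and 100% = wells lacking luciferase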
# Target sequence (P08659 whole entry, looked up): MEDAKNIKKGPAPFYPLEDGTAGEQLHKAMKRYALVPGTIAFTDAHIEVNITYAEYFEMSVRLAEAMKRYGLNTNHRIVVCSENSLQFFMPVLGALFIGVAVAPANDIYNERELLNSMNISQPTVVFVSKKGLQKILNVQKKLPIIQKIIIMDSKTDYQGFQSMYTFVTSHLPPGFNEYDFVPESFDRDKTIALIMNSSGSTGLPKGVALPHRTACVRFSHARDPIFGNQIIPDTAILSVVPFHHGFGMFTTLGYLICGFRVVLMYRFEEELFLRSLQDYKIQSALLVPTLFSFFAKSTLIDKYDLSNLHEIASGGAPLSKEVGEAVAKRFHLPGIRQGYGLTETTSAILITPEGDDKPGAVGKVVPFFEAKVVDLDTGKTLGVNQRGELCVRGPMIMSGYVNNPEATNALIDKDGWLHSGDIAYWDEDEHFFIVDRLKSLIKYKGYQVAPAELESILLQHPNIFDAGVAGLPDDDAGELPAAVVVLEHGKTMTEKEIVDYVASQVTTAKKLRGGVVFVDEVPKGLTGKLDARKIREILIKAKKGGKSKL
# * hit, by the source's call; nt = no result shown.
SMILES,GAA850 FXN act,SMARCA2 activ,AI-2 QS modul,HSF1 inhib,PG9 binder,HSP90 refold inh,HSP90 inh confirm,luciferase ctr
CCC1c2ccc(C)n2CCN1C(=O)Nc1ccc(F)cc1 (stereo unspecified),-1.0,1.3,15.6,10.2,0.3,3.3,nt,nt
Cc1c(-c2nc(-c3ccc(C(C)(C)C)cc3)no2)n(C)oc1=O,6.5,6.2,17.8,-74.2*,-0.2,70.2*,91.1*,-24.3
C[C@@H]1CN(C(=O)OC(C)(C)C)CCN1c1ccc(N2CCN(Cc3ccccc3)[C@@H](C)C2)c(C#N)c1,nt,-6.9,nt,nt,-1.1,nt,nt,nt
O=C(c1cc(-c2ccc(F)cc2)on1)N1CCCC1,-0.6,7.0,-12.6,28.9,-2.8,7.3,nt,nt
Cn1c(-c2ccc(Br)o2)nc2ccccc21,4.7,7.5,19.5,18.9,-2.3,-1.1,nt,nt
Clc1ccc(-n2c(Cc3cccs3)nnc2SC/C=C/c2ccccc2)cc1,nt,-6.7,nt,nt,nt,nt,nt,nt
CCOc1cccc(C(=O)Nc2ccc3ccccc3c2)c1,-1.8,0.3,17.6,4.3,-0.4,19.2*,47.0*,37.3*
Nc1ccc(C(=O)Nc2nc3ccccc3s2)cc1,3.4,1.8,11.3,33.3,-0.6,5.4,nt,nt
Cc1cc(C(=O)Nc2cccc(C(=O)O)c2)oc1C,-0.1,3.5,6.8,-52.9*,0.0,86.1*,91.8*,79.2*
CC(=O)NC1C(=O)N=C(SCc2ccccc2)NC1=O (stereo unspecified),2.5,0.0,3.3,6.1,-0.3,49.5*,2.2,-4.7
Oc1cccc(-c2nc3ccccc3s2)c1,0.4,5.1,21.9,26.1,-2.3,23.8*,49.9*,34.1*
CCOC(=O)CNC(=O)c1sc(NC(=O)c2ccccc2F)nc1C,1.1,6.3,17.1,4.1,0.0,69.9*,73.9*,11.9*
Cc1ccc(-c2nc(NC(=O)c3nn(C)cc3[N+](=O)[O-])sc2C)cc1,-7.0,-11.5,6.7,8.2,-0.4,4.7,nt,nt
CCCN1C=CC(=C2C(=O)c3ccccc3C2=O)C=C1,-16.4,-10.8,16.0,-83.3*,-2.0,91.7*,96.0*,91.2*
COc1ccc(/C=N/Nc2ccc(C(=O)O)cc2)cc1Br,3.4,7.6,-96.1*,-77.7*,-5.6,59.9*,76.5*,76.4*
COc1ccc(N2CCC(CNS(=O)(=O)c3cccc(C(F)(F)F)c3)C2)cc1 (stereo unspecified),-0.1,0.0,6.9,6.2,-0.8,59.1*,2.5,-0.6
CC(=O)C1(C(=O)N2CCOCC2)CC(c2ccccc2C(F)(F)F)=NO1 (stereo unspecified),nt,0.0,nt,nt,nt,nt,nt,nt
COCc1cc(N2CCN(C(=O)OC(C)(C)C)C[C@H]2C)ccc1Br,nt,-3.8,nt,nt,0.7,nt,nt,nt
O=C(Nc1ccc(Br)cc1F)c1ccc2c(c1)OCCO2,0.8,1.5,-2.9,-1.8,-2.6,54.5*,50.0*,41.0*
Cc1cc(/C=N/NC(=O)c2cccs2)c(C)n1-c1ccccc1,-10.8,-4.2,12.4,-69.3*,-1.1,57.3*,70.8*,66.0*
CC(C)NC(=O)C1C(c2ccc(C(F)(F)F)cc2)=Nc2ccccc2N1C(=O)c1cccc(C(F)(F)F)c1 (stereo unspecified),nt,0.7,nt,nt,-1.6,nt,nt,nt
COc1cccc(NC(=O)c2ccc3c(c2)OCCO3)c1,-0.8,2.9,1.4,5.3,0.0,45.4*,55.2*,40.2*
CCCCNC(=O)C[C@@H]1C(=O)N(CCc2ccc(Cl)cc2)/C2=C/CCCCC[C@@]21C(=O)OCC,nt,-3.3,nt,nt,nt,nt,nt,nt
Cc1ccc(C(=O)/C=C/Nc2ccccn2)cc1,-12.0,-1.4,24.1,-61.6*,0.9,66.3*,95.7*,91.0*
Cc1cc(-c2csc(NC(=O)c3cc4ccccc4o3)n2)c(C)n1C,0.5,-0.8,24.1,2.1,-1.3,41.3*,34.0*,-14.0
SMILES,GAA850 FXN act,SMARCA2 activ,AI-2 QS modul,HSF1 inhib,PG9 binder,HSP90 refold inh,HSP90 inh confirm,luciferase ctr
CCC(C)c1ccc(NC(=O)c2cccs2)cc1 (stereo unspecified),4.3,5.7,-3.7,17.4,-1.3,17.4*,24.3*,5.7
Cc1cnc(NC(=O)c2sc(Nc3ccccc3)nc2N)o1,2.9,3.0,13.8,-2.3,-4.6,-3.2,nt,nt
Cc1[nH]c(=O)[nH]c(=O)c1S(=O)(=O)Nc1ccc(Oc2ccccc2)cc1,0.6,0.0,36.7,-9.9,-2.6,-0.2,nt,nt
CS(=O)(=O)c1ccc(-c2cn3cc(C(=O)O)ccc3n2)cc1,1.9,1.2,23.6,-14.6,0.3,63.2*,74.6*,3.0
COc1ccccc1-c1nc(-c2ccccn2)no1,-7.0,4.1,13.9,-9.8,-0.9,46.7*,78.0*,65.1*
COc1ccc(-c2nsc3c(N4CCCCC4C)ncnc23)cc1 (stereo unspecified),-15.0,-10.3,16.6,-94.5*,1.3,77.8*,83.3*,79.9*
Cc1ccc(-n2c(SCc3cccc(F)c3)nc3ccccc3c2=O)cc1,nt,-3.2,nt,nt,nt,nt,nt,nt
Cc1ccc(OCc2nnc(SCC(=O)O)n2-c2ccccc2)cc1,1.1,-4.0,-8.0,-4.5,-2.0,nt,nt,nt
N#Cc1cc[n+](CC(=O)c2ccc(NC(=O)c3ccccc3)cc2)cc1,1.4,-2.6,20.8,7.7,2.8,21.5*,-1.4,-8.9
Clc1ccccc1N1CCN(C2=Nc3ccccc3Sc3ccccc32)CC1,nt,-3.0,nt,nt,nt,nt,nt,nt
CCN1Cc2nnn(Cc3ccccc3)c2-c2cc(N3CCCC3)ccc2S1(=O)=O,nt,-2.6,nt,nt,nt,nt,nt,nt
C=CCNc1ccc2c(c1)OC[C@H](Cc1ccccc1)NS2(=O)=O,nt,-4.5,nt,nt,-2.8,nt,nt,nt
CCOc1ccc2nc(COC(=O)c3cccs3)c(C(C)=O)[n+]([O-])c2c1,1.8,-2.3,-17.6,-6.8,-2.0,28.7*,-4.6,-11.4
COC(=O)c1ccc(CSc2ncnc3ccccc23)o1,4.5,-1.5,9.0,18.7,-2.7,0.9,nt,nt
COCCn1c(SCC(=O)Nc2ccccc2F)nc2c([nH]c3ccccc32)c1=O,-0.2,-1.2,7.3,10.0,0.5,1.3,nt,nt
CC1CCCN(C(=O)COc2ccc3c(c2)OCO3)C1 (stereo unspecified),2.8,7.6,32.9,-12.5,-2.7,-0.6,nt,nt
O=C(CNC(=O)c1sc2ccccc2c1Cl)NCc1cccnc1,-0.6,2.3,13.2,-7.8,-0.2,1.3,nt,nt
O=C(O)c1ccc(OCc2ccc(C(=O)O)o2)cc1,-1.2,3.1,28.2,-2.9,-1.2,-1.1,nt,nt
